Structures can show the parent of a compound that is named as a salt.
What follows are compounds tested on Saccharomyces cerevisiae BY4741 SeMeCo community (assay: z-score of subpopulation abundance vs DMSO median, subpopulation auxotrophic for HUM; higher = larger share of this subpopulation than in DMSO controls). Conditions: 10 µM; 24 h; SM minimal medium; subpopulation (auxotrophy): HUM.
Method: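 Fluorescent four-plasmid SeMeCo (self-establishing metabolically cooperating S. cerevisiae BY4741 community; plasmids pH-mRuby2, pL-mWasabi, pU-eCFP, pM-TagRFP657) was grown 24 h in minimal SM medium with each Selleck FDA-approved drug at 10 µM in 384-well plates. Cells were fixed and imaged by high-content confocal microscopy. For each auxotrophic subpopulation (and the prototroph), a z-score gives the deviation from the DMSO vehicle-control population median.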

Row | Compound | z-score of subpopulation abundance
1 | O=c1[nH]c2ccccc2n1CCCN1CCC(n2c(=O)[nH]c3cc(Cl)ccc32)CC1 [Domperidone] | 0.44
2 | O=C(O[C@H]1C[C@H]2CC[C@@H](C1)[N+]21CCCC1)C(O)(c1ccccc1)c1ccccc1 [Trospium chloride] | -0.32
3 | CC(C)N(CCC(C(N)=O)(c1ccccc1)c1ccccn1)C(C)C (centres undefined) [Disopyramide] | -0.19
4 | CN1c2ccccc2C(NCCCCCCC(=O)O)c2ccc(Cl)cc2S1(=O)=O (centres undefined) [Tianeptine sodium] | -0.16
5 | C[C@@H]1CC[C@H]2[C@@H](C)C(=O)O[C@@H]3O[C@@]4(C)CC[C@@H]1[C@]32OO4 [Artemisinin] | -0.49
6 | CC(=O)O[C@H]1C[C@@H]2CC[C@@H]3[C@H](CC[C@@]4(C)[C@H]3C[C@H]([N+]3(C)CCCCC3)[C@@H]4OC(C)=O)[C@@]2(C)C[C@@H]1[N+]1(C)CCCCC1 [Pancuronium dibromide] | -0.72
7 | CCOC(=O)Nc1ccc(NCc2ccc(F)cc2)cc1N [Retigabine] | -0.05
8 | CN(C)[C@@H]1C(=O)C(C(N)=O)=C(O)[C@@]2(O)C(=O)C3=C(O)c4c(O)cccc4[C@@](C)(O)[C@H]3[C@H](O)[C@@H]12 [Oxytetracycline (Terramycin)] | -0.11
9 | CN1C(=O)COc2c(C(=O)NC3CN4CCC3CC4)cc(Cl)cc21 (centres undefined) [Azasetron HCl] | 0.35
10 | C[CH2][Hg][S]c1ccccc1C(=O)[O-].[Na+] [Thimerosal] | 14.9
11 | COc1ccc2c(c1)[C@]13CCCC[C@@H]1[C@H](C2)N(C)CC3 [Dextromethorphan hydrobromide hydrate] | 0.2
12 | O=C(O[C@H]1C[N+]2(CCCOc3ccccc3)CCC1CC2)C(O)(c1cccs1)c1cccs1 [Aclidinium Bromide] | 0.22
13 | N[C@@H]1C[C@H]1c1ccccc1 [Tranylcypromine (2-PCPA) HCl] | -0.57
14 | CN(C)C(=O)Oc1ccc[n+](C)c1 [Pyridostigmine Bromide] | 0.11
15 | COc1ccc(C(CN(C)C)C2(O)CCCCC2)cc1 (centres undefined) [Venlafaxine] | 0.51
16 | COc1cc2c(cc1OC)C1CC(=O)C(CC(C)C)CN1CC2 (centres undefined) [Tetrabenazine (Xenazine)] | -0.9
17 | CNC1CC(N)C(O)C(OC2OC(CO)C(O)C3OC4(OC(C(N)CO)C(O)C(O)C4O)OC23)C1O (centres undefined) [Hygromycin B] | -0.41

Row | Compound | z-score of subpopulation abundance
18 | Oc1cc(Cl)ccc1Oc1ccc(Cl)cc1Cl [Triclosan] | -1.9
19 | CCN(C)C(=O)Oc1cccc([C@H](C)N(C)C)c1 [Rivastigmine Tartrate] | -0.85
20 | CC1(C)SC2C(N)C(=O)N2C1C(=O)O (centres undefined) [6-Aminopenicillanic acid] | 0.65
21 | COC(=O)C1=CCCN(C)C1 [Arecoline HBr] | -0.03
22 | N#Cc1nn(-c2c(Cl)cc(C(F)(F)F)cc2Cl)c(N)c1[S+]([O-])C(F)(F)F (centres undefined) [Fipronil] | -0.76
23 | CN(C)[C@@H]1C(=O)C(C(N)=O)=C(O)[C@@]2(O)C(=O)C3=C(O)c4c(O)cccc4[C@@](C)(O)[C@H]3[C@H](O)[C@@H]12 [Oxytetracycline Dihydrate] | -0.79
24 | CN1[C@@H]2CC[C@H]1C[C@@H](OC(=O)C(CO)c1ccccc1)C2 (some centres undefined) [Atropine sulfate monohydrate] | -0.27
25 | C[C@H]1O[C@H](O[C@H]2[C@H](O)[C@@H](O)[C@@H](O)[C@H](O)[C@@H]2O)[C@@H](N)C[C@@H]1NC(=N)C(=O)O [Kasugamycin hydrochloride] | -0.14
26 | CN(C)C(=O)Oc1cccc([N+](C)(C)C)c1 [Neostigmine Bromide] | -0.37
27 | CN(C)[C@@H]1C(=O)C(C(N)=O)=C(O)[C@@]2(O)C(=O)C3=C(O)c4c(O)ccc(Cl)c4[C@@](C)(O)[C@H]3C[C@@H]12 [Chlortetracycline HCl] | 0.05
28 | NC(=O)CN1CCCC1=O [Piracetam] | 1.72
29 | CC[C@H]1[C@@H]2C[C@H]3[C@@H]4N(C)c5ccccc5[C@]45C[C@@H]([C@@H]2[C@H]5O)N3[C@@H]1O [Ajmaline] | -0.48
30 | CCN1CC2(OC(=O)c3ccccc3NC(C)=O)CCC(OC)C34C1C(CC23)C1(O)CC(OC)C2CC4C1(O)C2OC (centres undefined) [Lappaconitine] | 0.34
31 | CN[C@@H]1[C@@H](O)[C@@H](O[C@@H]2[C@@H](O)[C@H](O[C@H]3O[C@H](CN)CC[C@H]3N)[C@@H](N)C[C@H]2N)OC[C@]1(C)O.CN[C@@H]1[C@@H](O)[C@@H](O[C@@H]2[C@@H](O)[C@H](O[C@H]3O[C@H]([C@@H](C)N)CC[C@H]3N)[C@@H](N)C[C@H]2N)OC[C@]1(C)O.CN[C@@H]1[C@@H](O)[C@@H](O[C@@H]2[C@@H](O)[C@H](O[C@H]3O[C@H]([C@@H](C)NC)CC[C@H]3N)[C@@H](N)C[C@H]2N)OC[C@]1(C)O [Gentamicin Sulfate] | -0.69
32 | C[N+](C)(C)CCCCCCCCCC[N+](C)(C)C [Decamethonium Bromide] | 0.18
33 | COc1ccc(C=O)cc1 [p-Anisaldehyde] | -0.95
34 | CC[C@H]1CN2CC[C@]3(C(=O)Nc4ccccc43)[C@@H]2C[C@@H]1/C(=C\OC)C(=O)OC [Rhynchophylline] | 0.73

Source: the supplement of paper PMC8975748
